Results published in the OligoGym collection.
Note: reference of the scale not given here.

Each sequence was assayed against C8orf86 (assay: pooled miR-30 sensor sort-seq; sequence = guide strand). Settings: shRNA.
TAATTCAGGAGTTCTGGGCGGG was tested, and the sensor-assay potency score (higher = more potent) was 0.0945. In the case of TAATCAACTCCTCAGCTGGGAG, the sensor-assay potency score (higher = more potent) is reported as -1.02. TTTCCTTCCCTTCTGTCCCAAA was tested, and the sensor-assay potency score (higher = more potent) was -1.07. TCTTTGTCTCTCTGTTCGCTGC was tested, and the sensor-assay potency score (higher = more potent) was -0.625.

The sequences below were run against C9orf100 in the same assay as above. Settings: shRNA.
Work on ATCTGGAGTAGCTTGGTCCAGG yielded a sensor-assay potency score (higher = more potent) of -1.26. TTCTTGGTAGCGCCGCTCGGTC gave a sensor-assay potency score (higher = more potent) of -1.6. For TTTCTTTAGCTGCTCCTGCAGG, the sensor-assay potency score (higher = more potent) was -0.717. TATTTTTCTTTAGCTGCTCCTG gave a sensor-assay potency score (higher = more potent) of -0.997. Sequence TTATAGAGCTCCAAGTGGCGGC has a sensor-assay potency score (higher = more potent) of -0.479. TTGATGGTCAGGGCTGTTGGGA was tested, and the sensor-assay potency score (higher = more potent) was -1.1. Sequence TCGGTCTCTAGCAGCTCCCGGG has a sensor-assay potency score (higher = more potent) of -1.38. In the case of TTGGTTATAGAGCTCCAAGTGG, the sensor-assay potency score (higher = more potent) is reported as -0.209. Work on TCAGACTGTGGTACCAGCGTGA yielded a sensor-assay potency score (higher = more potent) of 0.191. In the case of AAATTGGTTATAGAGCTCCAAG, the sensor-assay potency score (higher = more potent) is reported as -1.5. TGAAGCCGTACAAACCTCCGGA was tested, and the sensor-assay potency score (higher = more potent) was 0.131. Sequence TAAGCAGTAGCTTCTCATGAGG has a sensor-assay potency score (higher = more potent) of -1.31.

These sequences were tested against C9orf172 in the same assay as above. Settings: shRNA.
Work on TTGTCAGTGATGGTGATCTCGG yielded a sensor-assay potency score (higher = more potent) of -1.12. With TAGTAGGCGTCGAAGGTTGGGC the sensor-assay potency score (higher = more potent) was -0.683. Sequence ATGATCATGCACATGAAGGGGC has a sensor-assay potency score (higher = more potent) of 0.238. For TAGGTGTAGCAGCTGTGGCAGG, the sensor-assay potency score (higher = more potent) was -0.976. With TCATCAGGTCGTCCTCGTCGGC the sensor-assay potency score (higher = more potent) was -1.75. In the case of TAGTAGGTGTAGCAGCTGTGGC, the sensor-assay potency score (higher = more potent) is reported as -1.29. Work on TTGGCCTCGACGAACTCGCAAA yielded a sensor-assay potency score (higher = more potent) of -1.39. In the case of TCTCGGACAGGGACAGTGCGGC, the sensor-assay potency score (higher = more potent) is reported as -0.804. Sequence TTGATGTCCTGGTACACGGTCG has a sensor-assay potency score (higher = more potent) of -0.476. Sequence TTGAACATGGTCTCGGTGCGCC has a sensor-assay potency score (higher = more potent) of -0.301. Sequence TACCTTCCGAAGTCCTCCGTGT has a sensor-assay potency score (higher = more potent) of -0.162. With TATGAGTCGCTGGGCGTCGGGG the sensor-assay potency score (higher = more potent) was -1.22.

What follows are sequences tested against C9orf30 in the same assay as above. Settings: shRNA.
TTACAGGTTACTGACCGCCAAG was tested, and the sensor-assay potency score (higher = more potent) was -1.66. TTCAGAAGACTATAACAGCTTC showed a sensor-assay potency score (higher = more potent) of -0.358. Work on TATTCTGACAGCTGAACACGAG yielded a sensor-assay potency score (higher = more potent) of -0.517. TTATTGAGAACTTCCATTTTTA showed a sensor-assay potency score (higher = more potent) of -0.9. With TTAAATGAGGAAACAGGCCATT the sensor-assay potency score (higher = more potent) was -1.27. TTTTCTTACATTCCAGCACATA gave a sensor-assay potency score (higher = more potent) of -1.58. For TTATCCTGTGTTCCTCCTCTGC, the sensor-assay potency score (higher = more potent) was -1.19. With AGAACTTCCATTTTTATCCTGT the sensor-assay potency score (higher = more potent) was -0.0866. With TATACTTTTCTACTAAAGCCAG the sensor-assay potency score (higher = more potent) was -0.895. In the case of TTGTTGATGGTGTTCTTCCTCA, the sensor-assay potency score (higher = more potent) is reported as -0.2. Sequence ATCACTTTTCTTACATTCCAGC has a sensor-assay potency score (higher = more potent) of -1.2. TTTATTGAGAACTTCCATTTTT was tested, and the sensor-assay potency score (higher = more potent) was -0.999.
